Screening results from PubChem BioAssay.
Only some compounds are listed: those with a hit (about 2.1% of all), similar ones and a draw of the others.
Rin1-Abl PPI inh: inhibitors of human Rin1-Abl protein interaction. TR-FRET Rin1/Abl binding, biochemical. inhibition, % at 7.35 µM. 360,000 tested, 0.4% active; in the data active = inhibition above about 5%, passing the limit was not always enough
Calb FLC: affects C. albicans growth with fluconazole | C. albicans CaCi-2 (fluconazole-resistant clinical isolate) + fluconazole, Alamar Blue growth, 48 h | growth inhibition, % (test concentration not listed) | 300,000 tested, 0.57% active;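 active = growth inhibition above about 58% in most replicates, limit read from the data, passing the limit was not always enough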;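 also: all wells also contain fluconazole at 8 µg/ml as a sub-toxic cotreatment; 0% = median of DMSO wells and 100% = median of geldanamycin control wells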
CTSL1 counter-1: blocks F. hepatica cathepsin L1 in PFM18AAP counter-screen; inhibition, % at 5.96 µM; recombinant F. hepatica cathepsin L1, Z-Leu-Arg-MCA fluorescence; AID 1906; 300,000 tested, 0.49% active;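 active = inhibition above the mean of all tested compounds plus 3 SD, set per screening campaign, cut at about 17% in these data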;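 also: 0% = plate median of test compound wells and 100% = 1 µM Z-Phe-Ala-diazomethylketone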
PfM18AAP inh-1: blocks P. falciparum M18 aspartyl aminopeptidase; AID 1822; 290,000 tested, 1.2% active; recombinant PfM18AAP, H-Glu-NHMec fluorogenic cleavage; inhibition, % at 7.35 µM;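 active = inhibition above the campaign mean inhibition over all tested compounds plus 3 SD, cut at about 28% in these data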;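 also: 0% = plate median of test compound wells and 100% = 2 mM ZnCl2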
PfM18AAP inh-2: PfM18AAP inhibition, confirmation; shares compounds with PfM18AAP inh-1; recombinant PfM18AAP, H-Glu-NHMec fluorogenic cleavage; inhibition, % at 7.35 µM; 2,400 tested, 28% active; AID 2170;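 active = mean inhibition over replicate wells above the hit cutoff set for the earlier primary screen, cut at about 29% in these data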;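 also: 0% = median of test compound wells and 100% = 2 mM ZnCl2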
CTSL1 counter-2: counter-screen for PFM18AAP inhibitors: confirmation of human cathepsin L inhibitors. shares compounds with PfM18AAP inh-1. purified cathepsin L1, Z-Leu-Arg-MCA fluorescence. inhibition, % at 5.96 µM. 2,400 tested, under 10 active. AID 2178;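 active = average inhibition across replicates above the hit cutoff set in the earlier primary screen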;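 also: 0% = median of test compound wells and 100% = Z-Phe-Ala-diazomethylketone 1 µM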
* hit, by the source's call; ? = inconclusive; . = not tested or not shown.

SMILES	Rin1-Abl PPI inh	Calb FLC	CTSL1 counter-1	PfM18AAP inh-1	PfM18AAP inh-2	CTSL1 counter-2
O=C(O)c1cccc(CN2C(=O)SC(Nc3cccc4ccccc34)C2=O)c1 (centres undefined)	1.3	6.4	-1.8	34.3*	-65.4	4.6
COc1cc(-c2nc3cnccn3c2Nc2ccc3c(c2)OCCO3)ccc1O	3.7	-15.2	1.4	27.8	.	.
Cc1ccc(OCCCC(=O)Nc2nnc(C3CCCO3)s2)c(C)c1 (centres undefined)	-3.9	2.1	-1.2	4.5	.	.
COCCCNC(=S)NNC(=S)NCCCOC	4.0	-2.5	0.7	32.3*	-14.6	-6.5
O=C(CCNC(=O)c1ccc(Br)cc1)NCC1COc2ccccc2O1 (centres undefined)	-1.7	-2.9	-0.8	3.6	.	.
COc1ccc(C2C(C(C)=O)=C(C)N=c3s/c(=C\c4ccco4)c(=O)n32)c(OC)c1 (centres undefined)	-1.2	59.8	5.9	37.0*	-7.3	5.8
Fc1ccccc1/C=N/n1cc(-c2ccccc2)[nH]c1=S	3.5	20.6	2.5	45.6*	40.8*	-0.1
CCc1c(C#N)c(SCc2c(C)noc2C)nc2c1C(=O)CC(C)(C)C2	-0.8	5.7	9.7	-7.6	.	.
CC1(C(=O)NCC2CCCCC2)CCN1CCc1ccccc1 (centres undefined)	-3.0	.	.	.	.	.
O=C(/C=C/c1cccnc1)c1ccc([N+](=O)[O-])cc1	2.1	-2.7	-1.4	31.7*	13.4	-3.5
COc1cccc(NC(=O)C(OC(=O)/C=C/c2ccc3c(c2)OCO3)c2ccccc2)c1 (centres undefined)	-2.5	-41.2	-5.9	32.4*	-38.2	-6.8
COc1ccc(-n2cc(-c3ccccc3)[nH]c2=S)cc1	-0.6	-2.7	-2.2	44.1*	32.8*	1.9
Cc1ccc(OC(=O)COc2ccccc2C)c(-n2nc3ccccc3n2)c1	-1.1	-14.4	-18.2	4.0	.	.
Cc1nnc(N/N=C/c2ccc(-c3ccc(Br)cc3)o2)n1N	-1.5	53.8	0.6	50.8*	3.2	2.5
Oc1ccc(-c2nc(-c3ccc(O)c(O)c3)cs2)cc1	1.4	?	-1.2	58.6*	70.6*	-12.8
COc1ccccc1-n1cc(-c2ccccc2)[nH]c1=S	-0.9	4.9	-3.0	13.7	.	.
O=C(Cc1cccs1)NCc1ccc(Cl)cc1	0.4	0.8	-2.9	2.8	.	.
CC(=O)Nc1ccc(-n2cc(-c3ccccc3)[nH]c2=S)cc1	-4.7	6.9	0.7	64.2*	57.6*	2.1
COc1cc(-c2nc(=S)[nH][nH]2)cc(OC)c1OC	2.5	-16.9	-0.4	35.3*	26.4	-5.8
CCOC(=O)Cn1cc(C#N)c2ccccc21	3.2	-2.4	-0.6	-0.1	.	.
COc1cc(OC)cc(C(=O)n2cnnc2N)c1	6.4	2.9	3.9	53.3*	48.8*	-0.3
COC(=O)c1cc(C)ccc1/C=C1/Cc2c(C)cc(C)cc2C1=O	1.3	.	.	.	.	.
COc1ccc(/C=C(/NC(=O)c2ccccc2)C(=O)N/N=C/c2ccncc2)cc1	-6.1	-16.6	4.9	8.4	.	.
CCc1nnc(N/N=C/c2ccc(N3CCC(C)CC3)c([N+](=O)[O-])c2)n1N	-3.2	17.6	-6.9	48.0*	-25.6	-8.6
O=C(O)Cc1sc(Nc2ccc(Cl)cc2)nc1-c1cccs1	.	-2.3	.	32.7*	-30.0	0.8
SMILES	Rin1-Abl PPI inh	Calb FLC	CTSL1 counter-1	PfM18AAP inh-1	PfM18AAP inh-2	CTSL1 counter-2
COC(=O)COc1ccc(C)cc1-n1nc2ccccc2n1	7.9	23.1	-9.0	37.6*	-38.7	-5.1
CCCCCCOc1ccc(C(=O)n2cnc(N)n2)cc1	-0.9	-14.1	0.9	44.0*	40.8*	-1.3
COc1ccccc1CNC(=O)c1cc(-c2ccccc2)n(Cc2cc(C)no2)n1	-0.2	.	-3.6	.	.	.
COc1ccccc1NC(=O)N1CCC(NC(=O)C2CCCCC2)CC1	2.8	-13.1	-2.4	3.0	.	.
COc1cc(C(=S)N2CCOCC2)cc(OC)c1OC(=O)Cc1ccc(F)cc1	-0.6	3.3	-4.6	35.8*	-8.1	0.5
Oc1ccc(N2CCN(Cc3nc4ccccc4[nH]3)CC2)cc1	1.8	-14.7	-3.4	42.2*	-25.1	-4.6
CCN(CC)c1nc(C(F)(F)F)nc2c1nnn2Cc1ccccc1	0.0	-3.5	2.0	1.0	.	.
COc1cccc(-c2nc(CS(=O)CC(=O)NCc3ccc4c(c3)OCO4)c(C)o2)c1 (centres undefined)	0.2	-0.6	-1.6	3.6	.	.
CC(=O)c1ccc(N2C(=O)CC(N3CCN(S(=O)(=O)c4cc(C)ccc4C)CC3)C2=O)cc1 (centres undefined)	-1.0	.	.	.	.	.
N#C/C(Cn1c[n+](NC(=O)Nc2ccccc2)cn1)=N/O	3.1	-2.0	0.5	47.1*	10.2	1.6
O=C1/C(=C\c2ccccn2)SC(=S)N1c1ccc(S(=O)(=O)Nc2nccs2)cc1	-1.2	-7.5	1.6	36.0*	-21.3	0.8
CC(=O)CCC(=O)OCC(=O)c1ccc(C(F)(F)F)cc1	0.5	-2.2	-11.7	-4.9	.	.
C=CCNC(=O)c1sc(=S)n(-c2ccc(C(=O)OCC)cc2)c1N	-1.1	-0.8	3.7	42.3*	-4.5	-0.2
CCOC(=O)n1c2ccccc2c(=O)n1CCO	3.5	.	.	.	.	.
CCOC(=O)c1c(NC(=O)CSc2cccc[n+]2[O-])sc(C(=O)Nc2ccccc2)c1C	-1.2	-0.8	3.1	1.1	.	.
O=C1CCC(=O)N1CNc1ccccn1	3.7	-3.3	2.0	-3.7	.	.
Fc1cccc(F)c1-n1c(CN2CCCC2)csc1=S	6.8	1.2	0.6	-5.3	.	.
CCc1cc(=O)n2c([nH]c3ccccc32)c1C#N	0.3	-1.2	11.8	5.7	.	.
CCC(C)c1ccc(O)c(N)c1 (centres undefined)	-2.8	-10.4	-3.2	63.7*	69.5*	3.3
CCOC(=O)c1c(NS(=O)(=O)c2cccc(OC)c2)sc2c1CCC2	-3.5	30.4	-2.1	33.2*	-83.8	0.5
Cc1ccc2oc(=O)c(/C=C(\O)c3ccco3)nc2c1	4.1	1.1	2.5	50.3*	21.2	3.5
CCN(CCCNC(=O)C1CCC(=O)N1Cc1ccc(F)cc1)c1cccc(C)c1 (centres undefined)	-0.7	-0.1	-0.2	6.0	.	.
Cc1ccc(-c2ccc(/C=N/c3ncn[nH]3)o2)cc1Cl	1.1	-15.9	-0.7	36.5*	42.6*	2.1
CC1CCCN(S(=O)(=O)c2ccc(NC(=O)c3cccc(-n4cnnn4)c3)cc2)C1 (centres undefined)	-1.5	0.6	-2.0	5.0	.	.
O=[N+]([O-])c1ccc(S(=O)(=O)Nc2ccccn2)cc1	-0.4	4.4	0.1	3.6	.	.
Cc1ccc(-n2c(N)c(C(N)=O)sc2=S)c(C)c1	-2.7	-6.3	-3.4	39.1*	7.7	5.1
O=c1c2ccccc2sn1-c1cc(S(=O)(=O)N2CCOCC2)ccc1N1CCCC1	-5.9	2.5	-0.3	41.2*	26.7	-1.2
COCCCNC(=S)NNC(=O)c1cc(Cl)c(O)c(Cl)c1	1.4	1.3	1.6	47.0*	19.1	4.4
NC(=O)c1ccc(/C=N/O)[n+](Cc2ccccc2)c1	-1.1	-2.0	1.8	1.2	.	.
